pS6 MEF inh = mTORC1 pathway inhibition measured by phospho-rpS6 | Tsc2-/- p53-/- MEF, phospho-rpS6 immunofluorescence/PI, 24 h | Potency, µM (titrated, usually from 38.3 µM), for inactives: at the highest dose activity change, negative = inhibition, actives largely listed as inhibitors | hit rate 0.78% among 44,000 | AID 493208;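 note: plate controls were DMSO for no effect and rapamycin for full effect; nearly all actives have a fitted effect of over 50% in size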
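Readout is phospho-S6 Alexa 488 signal normalized to PI per well, reported as % active cells with thresholds set from rapamycin (7.5 nM) and DMSO controls. Cells: Tsc2-/-, p53-/- MEFs, 24 hrs compound at 37 C; PI cell number serves as viability.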
SKOV3 invasion = ovarian cancer metastasis inhibition, 3D TME model; Potency, µM (highest dose often 45.8 µM), for inactives: at the top dose activity change, negative = inhibition, usual class: inhibitors; hit rate 0.1% among 46,000; SKOV3ip1-GFP adhesion/invasion on 3D omental model, fluorescence;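 note: plate controls were DMSO wells for no effect and tomatine positive control wells for full effect; nearly all actives have a fitted effect of over 65% in size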
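Primary human omental fibroblast/mesothelial 3D culture pre-formed 48 h. SKOV3ip1-GFP cells added with compounds (0.36-46 umol/L), incubated 2 h RT/16 h 37 C, fixed; GFP cells quantified at 488/509 nm.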
PMP22 txn = modulates PMP22 transcription in S16 Schwann cells; hit rate 2% among 43,000; AID 1508649; S16 Pmp22-F2sN Schwann cells, FLuc/NLuc coincidence luminescence, 24 h; Potency, µM (top dose mostly 57.5 µM), without a hit: top-dose activity change, negative = inhibition, most hits filed as inhibitors; active = clear falling dose curves in both reporters; inconclusive = both reporters move, but less clearly or upward; inactive = either reporter flat; the % is the NLuc reporter signal
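S16 Schwann cells carrying FLuc/NLuc coincidence reporter in the Pmp22 3' UTR treated with compound 24 h at 37C; FLuc then NLuc luminescence read sequentially by dual-luciferase reagents.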
S16 viability = S16 Schwann cell cytotoxicity. hit rate 0.48% among 43,000. S16 Pmp22-F2sN Schwann cells (luciferase reporters placed in the Pmp22 gene) viability, CellTiter-Glo, 24 h. Potency, µM (highest dose often 57.5 µM), for inactives: at the top dose activity change, negative = cytotoxicity, hits mostly cytotoxic; note: nearly all actives have a fitted effect of over 65% in size
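Luminescence from CellTiter-Glo, read by CCD camera after a 15 min room-temperature incubation, served as the viability signal. Reporter Schwann cells (S16 Pmp22-F2sN) had been treated with pin-transferred compounds for 24 h at 37C.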
p53null 32C tox = selectivity test: cytotoxicity in p53 null cells, permissive temperature. H1299-neo p53 null cells, ATP luminescence, 24 h, 32C. Potency, µM (series often up to 46.1 µM), for inactives: top-dose activity change, negative = cytotoxicity, actives largely listed as cytotoxic. hit rate 0.62% among 55,000. AID 903;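 note: 0% = DMSO only and -100% = full killing by 100 µM tamoxifen; nearly all actives have a fitted effect of over 55% in size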
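H1299-neo, 600 cells/well; overnight 37C; cpd up to 46 uM, 24 h at 32C; ATPlite luminescence after 20 min RT; normalized to DMSO (0%) and tamoxifen 100 uM (100% kill); Hill-fit AC50.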
p53null 39C kill = selectivity test: cytotoxicity in p53 null cells, nonpermissive temperature; H1299 p53-null (neo) cells, 39C, ATPlite viability, 24 h; Potency, µM (highest dose often 46.1 µM), for the others: at the top dose activity, negative = cell killing, hits mostly cytotoxic; hit rate 0.97% among 55,000; AID 904;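 note: 0% = DMSO only and -100% = full killing by 100 µM tamoxifen; nearly all actives have a fitted effect of over 50% in size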
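H1299 lung cancer cells, p53-null (H1299-neo) or expressing p53 A138V (H1299-p53A138V), were plated overnight at 37C, then exposed to compounds at up to 46 uM for 24 hr at 39C. Viability was read by ATP-based luminescence.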
* = called active by the depositor; i = inactive; ? = inconclusive; . = no result given. Rows were chosen to be rich in hits. Some 3.1% of all compounds tested hit in one or more screens of this group. Unless noted, calls come from the whole dose curve; as a rule, active = well fitted curve in the direction sought with a large enough effect; inconclusive = small, poorly fitted or top-dose-only effect, or another doubt; inactive = no such curve, though single readings can be large; an effect the other way counts as inactive or inconclusive. Unless noted, % is set by controls: 0 for no effect and ±100 for the full control effect; potency is the fitted concentration of half-maximal effect.

SMILES | pS6 MEF inh | SKOV3 invasion | PMP22 txn | S16 viability | p53null 32C tox | p53null 39C kill
NC1(Cc2ccc(Cl)cc2)CCN(c2ncnc3[nH]ccc23)CC1 | . | 8% | . | . | . | .
Cc1ccc(NCc2cc3cc4c(cc3n(CC(=O)Nc3ccc(C)cc3)c2=O)OCCO4)cc1 | 4.6µM* | -12% | ? | ? | -9% | 5%
COc1ccc(NC(=O)CSc2nnc(NC(=O)NC3CCCCC3)s2)cc1OC | 2% | -15% | -28% | 6% | 13µM* | 11µM*
CC(=O)c1cccc(NC(=O)c2nc3ccccc3n(C)c2=O)c1 | -8% | -8% | ? | ? | 2.8µM* | 2.5µM*
O=C(Nc1ncc(SCCN2CCCC2)s1)[C@]1(c2ccc(S(=O)(=O)C3CC3)cc2)C[C@@H]1C1CCCCC1 | . | -5% | . | . | . | .
Cc1ccc(NS(=O)(=O)c2cc(-c3cc(C)no3)ccc2C)c(Cl)c1 | -1% | 1% | ? | 2% | -4% | ?
CN(C)C(=O)[C@H](O)[C@H](Cc1ccccc1)NC(=O)c1cc2cc(Cl)ccc2[nH]1 | . | 10% | . | . | . | .
COc1ccc(CSc2nc3ccncc3n2Cc2nc(-c3ccc(OC)c(OC)c3)oc2C)cc1 | -5% | 3% | -62% | -21% | 13µM* | ?
Cc1ccc(C)c(Nc2nn3c(=O)c4ccc(C(=O)NCCC5=CCCCC5)cc4nc3s2)c1 | -5% | 10% | ? | 2% | -16% | -26%
O=C(CN1C(=O)C2(CCCC2)NC[C@H]1c1cc(F)cc(F)c1)Nc1ccc2c(c1)C[C@@]1(C2)C(=O)Nc2ncccc21 | . | 5% | . | . | . | .
O=C(CSc1nnc(NC(=O)NC2CCCCC2)s1)Nc1ccccc1F | 1% | i | 19% | 10% | 10µM* | ?
CC(C)CS(=O)(=O)c1oc(-c2ccc(F)cc2)nc1S(=O)(=O)c1ccccc1 | 0.74µM* | ? | ? | 4.5µM* | ? | 3.2µM*
CC(C)[C@H](C(=O)Nc1ccc(C(=O)NO)cc1)c1ccccc1 | . | -25% | . | . | . | .
Cc1c(O)cccc1C(=O)N[C@@H](CSc1ccccc1)[C@H](O)CN1C[C@H]2CCCC[C@@H]2C[C@@H]1C(=O)NC(C)(C)C | . | 2% | . | . | . | .
Cc1ccccc1C(C(=O)NC1CCCCC1)N(C(=O)Cn1ccnc1C)c1cccc(F)c1 (configuration not stated) | . | 4% | . | . | . | .
O=C(NCc1ccccn1)c1cc(-c2ccc(-c3ccccc3)cc2)nc2ccccc12 | . | . | . | . | . | 7.9µM*
CCCCOc1c(C(=O)c2c(F)cc(C)cc2F)cnc2n[nH]cc12 | . | 27% | . | . | . | .
CCOC(=O)N1CCN(Cc2nc3cc(NC(=O)c4ccc(OC)cc4)ccc3n2C(C)C)CC1 | ? | -17% | ? | -19% | -11% | 7%
Cc1csc2nc(COC(=O)c3cccc(NC(=O)COc4ccccc4Cl)c3)cc(=O)n12 | 0% | i | -5% | 23% | ? | 6.3µM*
CCNC(=O)Nc1ccc(Oc2ncnc(N)c2C=NOC)cc1Cl | . | 5% | . | . | . | .
Cc1oc(-c2cccc(Cl)c2)nc1CN1CCC(C(=O)NC(C)C)CC1 | -6% | -5% | 32% | 6% | 0% | -19%
Cc1cccc(C(=O)Nc2sc3c(c2C(=O)Nc2ccccc2)CCC3)c1 | 8% | 3% | 10% | 7% | -2% | -1%
CCCCOc1ccc(Cn2c(=O)oc3ccc(C)cc32)cc1 | -1% | -8% | -11% | 0% | -1% | -16%
CCN(CC)CCCCNc1nc2cc(Cl)c(Cl)cc2nc1-c1ccc(-c2cccs2)s1 | . | -13% | . | . | . | .
Cc1ccc(NC(=O)CSc2nc(-c3ccc(F)cc3)nc3c2Cc2c(CO)cnc(C)c2O3)cc1C | -1% | 13% | 9% | 0% | -7% | ?
SMILES | pS6 MEF inh | SKOV3 invasion | PMP22 txn | S16 viability | p53null 32C tox | p53null 39C kill
COc1ccc(N2CCN(C(=O)c3ccc4c(=O)n(CCc5ccc(OC)c(OC)c5)c(=O)[nH]c4c3)CC2)cc1 | -6% | -11% | 13µM* | ? | 0% | 11%
COc1ccc2nc(-c3cccc(N)c3)[nH]c2c1 | . | . | . | . | 10µM* | 8.9µM*
Oc1ccc(NCc2ccc(OCc3ccccc3)cc2)cc1 | 15µM* | ? | 4.6µM* | 10µM* | ? | ?
COc1ccc(OC)c(NC(=O)c2sc3nc4c(cc3c2N)CCCCCC4)c1 | ? | 7% | ? | -2% | ? | ?
Cc1cc(OCC(=O)Nc2cc(-c3nc4ccccc4[nH]3)ccc2C)ccc1Cl | 15µM* | i | -53% | -11% | ? | ?
Cc1cc(SCc2sc(-c3ccc(C(F)(F)F)cc3)nc2C)ccc1OCC(=O)O | . | 21% | . | . | . | .
CNC1[C@H](O)C(O[C@@H]2C(O)C(O[C@H]3O[C@H]([C@@H](C)NC)CC[C@H]3N)[C@@H](N)C[C@H]2N)OC[C@]1(C)O (some centres not stated) | . | 6% | . | . | . | .
Cc1ccccc1OCCn1c(=N)n(C(C)C)c2ccccc21 | 18µM* | ? | ? | ? | 7% | ?
Clc1cccc(-n2ncc3c(N4CCCCC4)ncnc32)c1 | -2% | i | -5% | 6% | 3.2µM* | 13µM*
CCN(CC)C(=O)c1ccc(S(=O)(=O)N2CCC(c3nc4ccccc4s3)CC2)cc1 | . | . | . | . | -3% | -1%
COc1ccc(S(=O)(=O)NCC(c2ccco2)S(=O)(=O)c2cccs2)cc1F (configuration not stated) | -5% | 7% | 15µM* | 13µM* | 3% | -27%
Cc1ccc2nc(-c3ccc(NC(=O)C(F)(F)F)cc3)sc2c1 | 1% | 8% | -11% | 11% | 2µM* | 1.3µM*
CCS(=O)(=O)c1ncc(Cl)c(C(=O)N2CCN(c3ccc(OC)cc3)CC2)n1 | 3.3µM* | ? | 6.6µM* | 7.9µM* | ? | ?
CC1=Nc2cc(C(=O)NC3CCC(C)CC3)ccc2Sc2c(C)ccc(C)c21 (configuration not stated) | -11% | 8% | -116% | 4% | 27% | ?
Cc1cnc(Nc2cccc(CN3CCOCC3)c2)nc1Nc1cccc(S(=O)(=O)NC(C)(C)C)c1 | . | -28% | . | . | . | .
Cc1ccc(N(CC(=O)N2CCN(c3cccc(Cl)c3)CC2)S(=O)(=O)c2c(C)noc2C)cc1 | -8% | 4% | ? | -19% | 12% | 9%
Cc1ccccc1Oc1nc2ccccn2c(=O)c1/C=C(\C#N)c1nc2ccccc2[nH]1 | 9.3µM* | 19% | 20% | 5% | 2% | -13%
Cc1c(C(=O)NCc2ccccc2)sc2nc[nH]c(=O)c12 | -8% | 16% | -38% | 0% | 6% | -2%

Source: PubChem BioAssay
